Assay results: PubChem BioAssay (NCATS)
Records with an inconclusive call do not appear. The source made the active and inactive calls. The call rests on the fitted dose curve; in most records, active means well fitted cell-killing curve with a large enough effect; inconclusive means small, poorly fitted or top-dose-only effect, or effect the other way; inactive means flat fitted curve, though single readings scatter.

Legend:
Assay in all cases: Primary qHTS to identify gynecologic anti-cancer compounds using libraries of approved drugs and bioactive compounds (AID 1345084); further: nearly all actives have a fitted effect of over 55% in size
C33A = conditions: Gynecologic cancer cell panel viability, ATPlite luminescence, 48 h; series mostly up to 57.5 µM
Method in brief: (§1)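 Five-point cytotoxicity, 48 h drug exposure at 37 C, 5% CO2, on cells seeded 16 h beforehand. ATP content read by ATPlite luminescence.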

CAOV3 = conditions: Gynecologic cancer cell panel viability, ATPlite luminescence, 48 h; series mostly up to 57.5 µM
Method in brief: as §1

CASKI = conditions: Gynecologic cancer cell panel viability, ATPlite luminescence, 48 h; series mostly up to 57.5 µM
Method in brief: as §1

Es-2 = conditions: Gynecologic cancer cell panel viability, ATPlite luminescence, 48 h; series mostly up to 57.5 µM
Method in brief: as §1

HeLa = conditions: Gynecologic cancer cell panel viability, ATPlite luminescence, 48 h; series mostly up to 57.5 µM
Method in brief: as §1

Hek293T = conditions: Gynecologic cancer cell panel viability, ATPlite luminescence, 48 h, control line for the selectivity index; series mostly up to 57.5 µM
Method in brief: as §1

JEG-3 = conditions: Gynecologic cancer cell panel viability, ATPlite luminescence, 48 h; series mostly up to 57.5 µM
Method in brief: as §1

OV90 = conditions: Gynecologic cancer cell panel viability, ATPlite luminescence, 48 h; series mostly up to 57.5 µM
Method in brief: as §1

PA-1 = conditions: Gynecologic cancer cell panel viability, ATPlite luminescence, 48 h; series mostly up to 57.5 µM
Method in brief: as §1

SKOV3 = conditions: Gynecologic cancer cell panel viability, ATPlite luminescence, 48 h; series mostly up to 57.5 µM
Method in brief: as §1

Tov-21-G = conditions: Gynecologic cancer cell panel viability, ATPlite luminescence, 48 h; series mostly up to 57.5 µM
Method in brief: as §1

Tov112D = conditions: Gynecologic cancer cell panel viability, ATPlite luminescence, 48 h; series mostly up to 57.5 µM
Method in brief: as §1
On the % scale 0 is the no-effect control and ±100 the full control effect.

C[C@@H]1CC[C@]2(C(=O)O)CC[C@]3(C)C(=CCC4[C@@]5(C)C[C@@H](O)[C@H](O)[C@@](C)(CO)C5CC[C@]43C)C2[C@H]1C (some centres not stated)
inactive: Potency (C33A) | Potency (CAOV3) | outcome (CASKI) | Potency (Es-2) | Potency (HeLa) | Potency (Hek293T) | Potency (JEG-3) | Potency (OV90) | Potency (PA-1) | Potency (SKOV3) | Potency (Tov-21-G) | Potency (Tov112D)

C=C1CCC2C(C)(C)CC(O)CC2(C)C1CCC(C)CCOC(=O)CCC(=O)O (configuration not stated)
inactive: Potency (C33A) | Potency (CAOV3) | outcome (CASKI) | Potency (Es-2) | Potency (HeLa) | Potency (Hek293T) | Potency (JEG-3) | Potency (OV90) | Potency (PA-1) | Potency (SKOV3) | Potency (Tov-21-G) | Potency (Tov112D)

CCCCCOC(=O)Nc1nc(=O)n(C2O[C@H](C)[C@@H](O)[C@H]2O)cc1F (some centres not stated)
inactive: Potency (C33A) | Potency (CAOV3) | outcome (CASKI) | Potency (Es-2) | Potency (HeLa) | Potency (Hek293T) | Potency (JEG-3) | Potency (OV90) | Potency (PA-1) | Potency (SKOV3) | Potency (Tov-21-G) | Potency (Tov112D)

OC[C@H]1O[C@@H](OCc2ccccc2)[C@H](O[C@@H]2OC[C@@H](O)[C@H](O)[C@H]2O)[C@@H](O)[C@@H]1O
inactive: Potency (C33A) | Potency (CAOV3) | outcome (CASKI) | Potency (Es-2) | Potency (HeLa) | Potency (Hek293T) | Potency (JEG-3) | Potency (OV90) | Potency (PA-1) | Potency (SKOV3) | Potency (Tov-21-G) | Potency (Tov112D)

COc1cc(C(=O)OC[C@@]2(O)CO[C@@H](O[C@H]3[C@H](Oc4ccc(O)cc4)O[C@H](CO)[C@@H](O)[C@@H]3O)[C@@H]2O)cc(OC)c1O
inactive: Potency (C33A) | Potency (CAOV3) | outcome (CASKI) | Potency (Es-2) | Potency (HeLa) | Potency (Hek293T) | Potency (JEG-3) | Potency (OV90) | Potency (PA-1) | Potency (SKOV3) | Potency (Tov-21-G) | Potency (Tov112D)

COC(=O)C1=COC(O[C@@H]2O[C@H](CO)[C@@H](O)[C@H](O)[C@H]2O)[C@@H]2[C@@](C)(O)[C@@H](OC(=O)/C=C/c3ccccc3)C[C@]12O (some centres not stated)
inactive: Potency (C33A) | Potency (CAOV3) | outcome (CASKI) | Potency (Es-2) | Potency (HeLa) | Potency (Hek293T) | Potency (JEG-3) | Potency (OV90) | Potency (PA-1) | Potency (SKOV3) | Potency (Tov-21-G) | Potency (Tov112D)

CC(C)c1c(NC(=O)Nc2ccc(Cl)cc2)c(=O)n(-c2ccccc2)n1C
inactive: Potency (C33A) | Potency (CAOV3) | outcome (CASKI) | Potency (Es-2) | Potency (HeLa) | Potency (Hek293T) | Potency (JEG-3) | Potency (OV90) | Potency (PA-1) | Potency (SKOV3) | Potency (Tov-21-G) | Potency (Tov112D)

C=C1CC[C@H]2[C@@](C)(CCC(O)[C@@]2(C)CO)[C@@H]1/C=C/C(=C\C(=O)O)C(=O)O (some centres not stated)
inactive: Potency (C33A) | Potency (CAOV3) | outcome (CASKI) | Potency (Es-2) | Potency (HeLa) | Potency (Hek293T) | Potency (JEG-3) | Potency (OV90) | Potency (PA-1) | Potency (SKOV3) | Potency (Tov-21-G) | Potency (Tov112D)

COc1cc(CCCO)ccc1O[C@@H]1O[C@H](CO)[C@@H](O)[C@H](O)[C@H]1O
inactive: Potency (C33A) | Potency (CAOV3) | outcome (CASKI) | Potency (Es-2) | Potency (HeLa) | Potency (Hek293T) | Potency (JEG-3) | Potency (OV90) | Potency (PA-1) | Potency (SKOV3) | Potency (Tov-21-G) | Potency (Tov112D)

Nc1ncnc2c1c(COc1cccc(Cl)c1)nn2C1CCOCC1
inactive: Potency (C33A) | Potency (CAOV3) | outcome (CASKI) | Potency (Es-2) | Potency (HeLa) | Potency (Hek293T) | Potency (JEG-3) | Potency (OV90) | Potency (PA-1) | Potency (SKOV3) | Potency (Tov-21-G) | Potency (Tov112D)

CC1=CC(=O)CC(C)(C)C1CO[C@@H]1O[C@H](CO)[C@@H](O)[C@H](O)[C@H]1O (some centres not stated)
inactive: Potency (C33A) | Potency (CAOV3) | outcome (CASKI) | Potency (Es-2) | Potency (HeLa) | Potency (Hek293T) | Potency (JEG-3) | Potency (OV90) | Potency (PA-1) | Potency (SKOV3) | Potency (Tov-21-G) | Potency (Tov112D)

C=C[C@]1(C)C[C@@H](OC(=O)CSC2C[C@H]3CC[C@@H](C2)N3C)[C@]2(C)[C@H](C)CC[C@]3(CCC(=O)[C@H]32)[C@@H](C)[C@@H]1O (some centres not stated)
inactive: Potency (C33A) | Potency (CAOV3) | outcome (CASKI) | Potency (Es-2) | Potency (HeLa) | Potency (Hek293T) | Potency (JEG-3) | Potency (OV90) | Potency (PA-1) | Potency (SKOV3) | Potency (Tov-21-G) | Potency (Tov112D)

C/C=C/C=C/C(=O)OC1CC/C=C/C(O)C(O)C(CCC)OC1=O (configuration not stated)
inactive: Potency (C33A) | Potency (CAOV3) | outcome (CASKI) | Potency (Es-2) | Potency (HeLa) | Potency (Hek293T) | Potency (JEG-3) | Potency (OV90) | Potency (PA-1) | Potency (SKOV3) | Potency (Tov-21-G) | Potency (Tov112D)

CC(=O)O[C@@H]1C(=O)C(C)=C(CCC(C)CC(=O)O)[C@@]2(C)CCCC(C)(C)C12 (some centres not stated)
inactive: Potency (C33A) | Potency (CAOV3) | outcome (CASKI) | Potency (Es-2) | Potency (HeLa) | Potency (Hek293T) | Potency (JEG-3) | Potency (OV90) | Potency (PA-1) | Potency (SKOV3) | Potency (Tov-21-G) | Potency (Tov112D)

COc1c(C)c(OCC=C(C)C)cc2c1COC2=O
inactive: Potency (C33A) | Potency (CAOV3) | outcome (CASKI) | Potency (Es-2) | Potency (HeLa) | Potency (Hek293T) | Potency (JEG-3) | Potency (OV90) | Potency (PA-1) | Potency (SKOV3) | Potency (Tov-21-G) | Potency (Tov112D)

CC(=O)OCC1OC(OC2COC(OC3COC(OC4C(OC5C(CO)OC(OC6CCC7(C)C(CCC8(C)C7CC=C7C9CC(C)(C)CCC9(C(=O)OC9OC(CO)C(O)C(O)C9OC9OCC(OC%10OCC(O)(CO)C%10O)C(O)C9O)C(O)CC78C)C6(C)C)C(O)C5O)OCC(O)C4O)C(O)C3O)C(O)C2O)C(OC(=O)/C=C/c2ccccc2)C(O)C1OC(C)=O (configuration not stated)
inactive: activity change, negative = cytotoxicity (C33A) 6.07% [at 6.55 µM] | activity change, negative = cytotoxicity (CAOV3) -0.975% [at 6.55 µM] | activity change, negative = cytotoxicity (CASKI) 5.64% [at 6.55 µM] | activity change, negative = cytotoxicity (Es-2) -4.41% [at 6.55 µM] | activity change, negative = cytotoxicity (HeLa) 6.46% [at 6.55 µM] | activity change, negative = cytotoxicity (Hek293T) 3.2% [at 6.55 µM] | activity change, negative = cytotoxicity (JEG-3) -2.72% [at 6.55 µM] | activity change, negative = cytotoxicity (OV90) -0.455% [at 6.55 µM] | activity change, negative = cytotoxicity (PA-1) -23.4% [at 6.55 µM] | activity change, negative = cytotoxicity (SKOV3) 14.7% [at 6.55 µM] | activity change, negative = cytotoxicity (Tov-21-G) -3.47% [at 6.55 µM] | activity change, negative = cytotoxicity (Tov112D) 9.27% [at 6.55 µM]
